# Test results reported in PubChem BioAssay (NCI).
# The panel holds about 83,000 compounds, 20% with a hit somewhere; the sample as a whole holds those more often.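 Percent growth is the endpoint: 0 to 100 indicates growth inhibition (40 means 60% inhibition), 0 means no net growth, and negative values indicate cell death.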 The source made the active and inactive calls. The calls were made as follows: active = growth percent below 10; inactive = the rest.
# Tested on: HL-60(TB) leukemia
# Assay: NCI-60 one-dose screen, 48 h (100 = growth as untreated, 0 = no growth, -100 = all killed)
# Details: 10 µM unless noted
row,Compound,growth
1,N#Cc1cc2[nH]c3ccc(OC(F)(F)F)cc3c2oc1=O,99.8% (inactive)
2,COc1cnc2c(c1)C(=O)c1c-2n(CCCN2CCNCC2)c(=O)c2cc([N+](=O)[O-])ccc12,-49% (active)
3,Cc1cnc(/C=N\NC(N)=S)c2cccc(N)c12,-29.7% (active)
4,N#CC1=C(N)Oc2c(c(=O)[nH]c3ccc(Cl)cc23)C12C(=O)c1ccccc1C2=O,99.8% (inactive)
5,COc1cc(-c2nc(-c3nnc(-c4cccnc4)o3)c3ccccn23)cc(OC)c1OC,95.7% (inactive)
6,CNC(=O)c1ccccc1Oc1nc(Nc2cc(OC)c(OC)c(OC)c2)ncc1Br,53.2% (inactive)
7,O=C(Nc1cc(Br)ccn1)c1cc2cc(Nc3nc(-c4ccccc4)nc4ccccc34)ccc2oc1=O,87.3% (inactive)
8,CCc1c(C(=O)Nc2ccc3ccccc3c2)[nH]c(C)c1C(C)=O,99.7% (inactive)
9,CCN(CC)Cc1cc(Nc2c3ccccc3nc3cc(Cl)ccc23)ccc1O,-37.5% (active)
10,C=C(C)[C@@H]1CC[C@]2(C=NCCCNCCCCNCCCN)CC[C@]3(C)[C@H](CC[C@@H]4[C@@]5(C)CCCNC(C)(C)[C@@H]5CC[C@]43C)[C@@H]12,89.6% (inactive)
11,COc1cccc(C2C(C#N)=C(N)Oc3cc(OC)ccc32)c1 (stereo not given),-32.2% (active)
12,Cc1cccc(N=Cc2ccccc2O)c1C,87.9% (inactive)
13,CC(=[N-])N1CCC[C@@H](Nc2c3ccccc3nc3ccccc23)C1.[Cl][Pt].[NH-]CCC[NH-],17% (inactive)
14,COc1ccc(/C=C2/CN(C(=O)c3ccc(C)cc3)C/C(=C\c3ccc(OC)cc3)C2=O)cc1,80% (inactive)
15,Cc1nc2cc(Nc3nc(NCCO)nc(Nc4ccc(F)cc4)n3)ccc2n1Cc1ccccc1,-26.8% (active)
16,CCn1cc(-c2ccnc(NCCNS(=O)(=O)c3cccc4ccccc34)c2)c(-c2cccc(O)c2)n1,103% (inactive)
17,C/C(=N\Nc1ccc([N+](=O)[O-])cc1[N+](=O)[O-])c1ccc(Br)cc1,101% (inactive)
18,O=C(O)c1ccc(-n2cc(/C=N/Nc3ccc(Cl)cc3)c(-c3ccc(F)c(F)c3)n2)cc1,27.1% (inactive)
19,COc1cccc(-c2nc3sccn3c2-c2ccnc(NCCCNS(=O)(=O)c3c(Cl)cccc3Cl)c2)c1,17.9% (inactive)
20,COc1ccc(/C=C2\COc3ccc(O)c(O)c3C2=O)c(OC)c1OC,-28.8% (active)

row,Compound,growth
1,NC(=N\N=C/c1ccccc1[N+](=O)[O-])/C(N)=N\N=C/c1ccccc1[N+](=O)[O-],105% (inactive)
2,CCCCN1CCN(c2ccc3nc(-c4ccc5nc(-c6ccc(OC)c(OC)c6)[nH]c5c4)[nH]c3c2)CC1,-25.1% (active)
3,O=C(NCCCCO)c1cncnc1Nc1ccc2c(ccn2Cc2cccc(F)c2)c1,100% (inactive)
4,COc1cc(CSc2nc3ccc(C)cc3c(=O)n2-c2ccccc2)cc(OC)c1OC,12.2% (inactive)
5,N#Cc1c(-c2ccccc2)cc(-c2ccccc2)n(CC(=O)NO)c1=O,-56.3% (active)
6,OC(c1cc(-c2ccc(C(F)(F)F)cc2)nc(-c2ccc(C(F)(F)F)cc2)c1)C1CCCCN1 (stereo not given),-61.8% (active)
7,CCCCCCCCN(CCO)CCCCCCCC,100% (inactive)
8,Cc1cc(C)c(-c2c(N)cc(Br)cc2Br)c(N)c1,21.1% (inactive)
9,CCCNNC(=O)/C=C/c1ccc(CNCCc2c(C)[nH]c3ccccc23)cc1,33.3% [2.5 µM] (inactive)
10,CCN(c1ccc(C(=O)N2CCN(c3ccccc3)CC2)cc1)S(C)(=O)=O,99.4% (inactive)
11,CCCCCCCCCCC1OC(C)CC(C)O1 (stereo not given),92.9% (inactive)
12,N#C/C(=C\NC(=S)N=Nc1c(O)[nH]c2ccccc12)c1nc2ccccc2s1,103% (inactive)
13,NC1=CSC2=N/C(=C\c3ccc(Cl)cc3)C(=O)N12,39.9% (inactive)
14,COCCOC(=O)NC(=O)Nc1ccc(C(=O)c2ccc(Cl)cc2)cc1,-13.3% (active)
15,FC(F)(F)Oc1ccc2c(c1)C[C@H]1C[C@@H](c3ccoc3)N2O1,104% (inactive)
16,O=C(CBr)CN1C(=O)c2ccccc2C1=O,103% (inactive)
17,CS(=O)(=O)Nc1cccc(-c2ccc3ncnc(Nc4ccc(F)c(Cl)c4)c3c2)c1,24.8% (inactive)
18,C=C(C)[C@@H]1CC[C@]2(C)[C@H](CC[C@@H]3[C@@H]([C@@](C)(O)CCC=C(C)C)CC[C@]32C)[C@@]1(C)CCC(=O)O,-24.1% [100 µM] (active)
19,CCNC(=O)C1CCCN1C(=O)C(CCCN=C(N)N)NC(=O)C(CC(C)C)NC(=O)C(CC(C)C)NC(=O)C(Cc1ccc(O)cc1)NC(=O)C(CO)NC(=O)C(Cc1c[nH]c2ccccc12)NC(=O)C(Cc1cnc[nH]1)NC(=O)C1CCC(=O)N1 (stereo not given),113% (inactive)
20,Oc1c(C(Nc2ccccn2)c2cccc(Oc3ccccc3)c2)ccc2cccnc12 (stereo not given),-51.9% (active)
